From PubChem BioAssay AID1851 (National Center for Advancing Translational Sciences (NCATS), 2009)
The whole screen tested about 16,000 compounds, of which about 5,800 (36%) were called active. Another 23% or so got no clear call; they are omitted. The call rests on the fitted dose curve; in most records, active means well fitted curve in the direction sought with a large enough effect; inconclusive means small, poorly fitted or top-dose-only effect, or effect the other way; inactive means no such curve, though single readings can be large or run the other way. The list shows a part of the results.

target: Cytochrome P450 2C19 (Homo sapiens) (UniProt P33261); assay: Cytochrome panel assay with activity outcomes; conditions: recombinant CYP, pro-luciferin dealkylation, luminescence, p450-cyp2c19; series mostly up to 57.1 µM; activity, negative = inhibition: at the top concentration
On the % scale 0 is the no-effect control and ±100 the full control effect.

Cytochrome P450 2C19 (Homo sapiens), sequence (P33261 whole entry, looked up): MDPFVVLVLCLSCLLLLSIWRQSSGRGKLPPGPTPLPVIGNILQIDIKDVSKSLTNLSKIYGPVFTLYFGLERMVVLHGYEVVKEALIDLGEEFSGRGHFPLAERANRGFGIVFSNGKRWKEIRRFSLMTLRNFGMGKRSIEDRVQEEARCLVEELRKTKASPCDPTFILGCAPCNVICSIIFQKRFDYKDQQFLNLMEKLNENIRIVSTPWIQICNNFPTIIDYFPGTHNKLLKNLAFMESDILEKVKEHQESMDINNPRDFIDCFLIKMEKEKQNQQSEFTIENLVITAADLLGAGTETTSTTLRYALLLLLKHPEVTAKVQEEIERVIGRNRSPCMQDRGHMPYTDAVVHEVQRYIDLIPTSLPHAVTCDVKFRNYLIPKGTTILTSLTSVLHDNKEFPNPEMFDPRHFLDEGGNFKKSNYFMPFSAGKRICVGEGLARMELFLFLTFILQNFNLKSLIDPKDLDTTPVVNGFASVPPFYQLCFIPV

activity, negative = inhibition, inactive:
COCCn1c(=O)c(-c2ccc(OC)cc2)nc2cnc(Nc3cccc(OC)c3)nc21 -22.3%
CN1CCCN([C@@H](c2ccccc2)c2ccc(Cl)cc2)CC1 -31% [at 25.6 µM]
Oc1ccc(Br)cc1CNn1cnnc1 -29.1%
CC1(C)O[C@H]2[C@@H](O1)[C@@H](On1nnc3ccc(Cl)cc31)O[C@@H]2[C@@H]1COC(C)(C)O1 17% [at 11.4 µM]
COc1cccc(-c2cc(C(F)(F)F)n3ncc(S(=O)(=O)c4ccccc4)c3n2)c1 -17.7%
Cn1c(=O)c(-c2ccccc2)nc2cnc(Oc3ccccc3)nc21 -32.1%
CCc1cc2c(NCCO)ncnc2s1 -1.72%
CCc1cc2c(=O)[nH]cnc2s1 -8.19%
Nc1ccccc1S(N)(=O)=O 28.3% [at 25.6 µM]
Cc1nc(N/N=C/c2ccccc2)nc(N(C)c2ccccc2)c1[N+](=O)[O-] -26.7%
Cc1ccc2nc(N/N=C\c3cccc(C)n3)cc(C)c2c1 -12.3% [at 11.4 µM]
Cc1noc(C)c1C(=O)N1CCC2(CCCN(c3ccccc3)C2)CC1 8.61%
COCCn1c(=O)c(-c2cccc(C#N)c2)nc2cnc(N3CCOCC3)nc21 12.2%
NC(=O)OC[C@H](O)COc1ccc(Cl)cc1 -26.8% [at 25.6 µM]
COc1cccc(Cn2c(=O)c(-c3cn(C)c4ccccc34)nc3cnc(OC)nc32)c1 -30%
CC(C)=CCC/C(C)=C/CO/N=C1/C[C@@H](O)[C@@H](O)[C@@H]2[C@@H]3C(=O)N(C[C@@H]4CCCO4)C(=O)[C@H]3CC[C@@H]12 29.8% [at 11.4 µM]
O=C(O)CCN1C(=S)CSC1=S 27% [at 11.4 µM]
CN(C)C(=O)c1ccc(-c2cncnc2NCc2ccccc2)cc1 -10.8%
COC(=O)Cc1c(C)nc2nc(NCc3ccccc3OC)[nH]n2c1=O -29.7%
Cc1cc(NC(=O)c2ccc(S(=O)(=O)N(C)C)cc2)n(-c2ccccn2)n1 4.21%
CCNc1ncc2nc(-c3ccccc3)c(=O)n(CCC#N)c2n1 -3.99%
CCN(CC)S(=O)(=O)c1ccc2c(c1)nc(SCC(=O)N1CCOCC1)n2-c1ccccc1OC -25.7%
COCC(=O)N1CCC2(CCCN(c3ccncc3)C2)CC1 -23.3%

AC50, active:
O=C(CSc1nc2ccccc2o1)Nc1nc2ccccc2s1 1.78 µM
O=C(Oc1ccccc1)N1CCC[C@@]2(CCN(c3ccccn3)C2)C1 5.01 µM
CCN(CC)S(=O)(=O)c1ccc(NC(=O)COC(=O)c2ccc(Br)o2)cc1 11.2 µM
CCOC(=O)c1cccc(NC(=O)COc2ccc([N+](=O)[O-])cc2)c1 3.55 µM
CCCc1cc2c(cc1NC(=O)c1ccc(Br)cc1)OCO2 0.0794 µM
CCC/C=C(\CCC)C(NC(=O)c1cccs1)c1ccc(C(F)(F)F)cc1 (centres undefined) 0.316 µM
CCc1cc2c(NCc3ccco3)ncnc2s1 4.47 µM
Cc1ccc2nc(N/N=C/c3ccccc3C#N)nc(-c3ccccc3)c2c1 10 µM
Cc1cccc(N2CCN(C(=O)CSCc3c(C)noc3C)CC2)c1C 17.8 µM
Cc1ccc(NC(=S)Nc2nc(CC(=O)Nc3ccccc3)cs2)cc1 3.98 µM
COc1ccc(C(=O)Nc2scc(-c3ccc(Cl)cc3Cl)c2C(N)=O)cc1 1.26 µM
CC(C)COc1ccc(C(=O)Nc2scc(-c3ccc(Cl)cc3Cl)c2C(N)=O)cc1 2.82 µM
COc1cc(NC(=O)c2cc(Cl)ccc2Cl)ccc1-c1cc2ccccc2oc1=O 0.794 µM
COC(=O)C(NC(=O)c1ccc(Cl)cc1)(Nc1nc(C)cs1)C(F)(F)F (centres undefined) 5.01 µM
c1cc2c(cc1C1CCCCC1)c1c3n2CCN[C@H]3CCC1 1 µM
CS(=O)(=O)c1ccccc1COC(=O)Nc1ccc(Cl)cc1 2.51 µM
Cc1cc(C(=O)CSc2nnc(N)s2)c(C)n1CCc1ccc(F)cc1 0.794 µM
Cc1nc2c(C(=O)NCc3ccc4c(c3)OCO4)c[nH]n2c(=O)c1Cc1ccccc1F 14.1 µM
Cc1ccc(N=Cc2cc(C)n(C3CCCC3)c2C)cc1 17.8 µM
Clc1ccc(Sc2cc(N3CCOCC3)nc(-c3ccccc3)n2)cc1 3.55 µM
CCCC/C=C/C(NC(=O)c1cccs1)c1ccccc1 (centres undefined) 1.58 µM
O=C(NCCOC(=O)c1ccc(C(=O)OCCNC(=O)c2cccnc2)s1)c1cccnc1 7.94 µM
Cc1cc(O)c(/C=N/Nc2cccc(Cl)c2)c(=O)o1 3.16 µM
Cn1c(C(=O)Nc2ccccc2)cc2sccc21 2.51 µM
Cc1cccc(NC(=O)CSc2nc(COc3ccccc3)nc3ccccc23)c1C 2 µM

AC50, inactive:
CCN1C(=O)C=CC1=O
